According to PubChem BioAssay (NCI):
About 83,000 compounds went through this panel and 20% of them were active in at least one assay; those are over-represented in the sample as a whole.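 Plates (96-well) were seeded with cells, treated with compound at one concentration, and incubated for 48 hours before percent growth was determined.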 A number with no mark means an inactive call. Active and inactive are the calls of the source. How the source made its calls: active means growth percent below 10; inactive means the rest.

Assays:
Assay in all cases: NCI-60 one-dose screen, 48 h (100 = growth as untreated, 0 = no growth, -100 = all killed)
Conditions in all cases: 10 µM unless noted
NCI-H23 lung = tested on: NCI-H23 lung
NCI-H226 lung = tested on: NCI-H226 lung
NCI-H322M lung = tested on: NCI-H322M lung
HOP-62 NSCLC = tested on: HOP-62 NSCLC
NCI-H460 lung = tested on: NCI-H460 lung
NCI-H522 lung = tested on: NCI-H522 lung
A549/ATCC NSCLC = tested on: A549/ATCC NSCLC
786-0 renal = tested on: 786-0 renal
COLO 205 colon = tested on: COLO 205 colon
DU-145 prostate = tested on: DU-145 prostate
K-562 leukemia = tested on: K-562 leukemia
MALME-3M melanoma = tested on: MALME-3M melanoma
MDA-MB-231 breast = tested on: MDA-MB-231 breast
RXF 393 renal = tested on: RXF 393 renal
SF-268 CNS = tested on: SF-268 CNS
SF-539 CNS = tested on: SF-539 CNS
UACC-257 melanoma = tested on: UACC-257 melanoma
M14 melanoma = tested on: M14 melanoma
HCT-15 colon = tested on: HCT-15 colon

Compound | growth (NCI-H23 lung) | growth (NCI-H226 lung) [%] | growth (NCI-H322M lung) | growth (HOP-62 NSCLC) | growth (NCI-H460 lung) | growth (NCI-H522 lung) | growth (A549/ATCC NSCLC) [%] | growth (786-0 renal) | growth (COLO 205 colon) | growth (DU-145 prostate) | growth (K-562 leukemia) | growth (MALME-3M melanoma) | growth (MDA-MB-231 breast) | growth (RXF 393 renal) | growth (SF-268 CNS) | growth (SF-539 CNS) | growth (UACC-257 melanoma) | growth (M14 melanoma) | growth (HCT-15 colon) [%]
CCN(CC)c1ccc(C(O)C2=CC(=O)c3ccccc3C2=O)cc1 (centres undefined) | -2.03% (active) | 37.5 | 25.2% | -12.7% (active) | 7.97% (active) | -62.2% (active) | 47.6 | 3.34% (active) | 21.6% | 3.92% (active) | 2.86% (active) | -11.3% (active) | -51% (active) | -80.2% (active) | -30.9% (active) | -38.2% (active) | 9.28% (active) | 13.8% | 30.3
NNC(=O)NO | 98.6% | 103 | 93% | 88.9% | 105% | 86% | 101 | 98.5% | 111% | 109% | 94.8% | 98.6% | 122% | 115% | 104% | 104% | 112% | 102% | 102
C=C1c2c(C)nn(-c3ccc(C#CCOC4OC(CO)C(O)C(O)C4O)cc3)c2N(C)C23C[C@H]1C1(C)c4c(C)nn(-c5ccc(C#CCOC6OC(CO)C(O)C(O)C6O)cc5)c4N(C)C(C)(C[C@H]12)C3 (some centres undefined) | 12.4% | 23.4 | 1.68% (active) | 3.61% (active) | -45.9% (active) | -3.82% (active) | 24.9 | 17.2% | 8.45% (active) | 16.9% | 9.32% (active) | 5.2% (active) | 5.4% (active) | 37.5% | 7.57% (active) | -15.3% (active) | 34.2% | 0.248% (active) | 21.7
COc1cccc(C2C(C#N)=C(N)Oc3cc(OC)ccc32)c1 (centres undefined) | 16.2% | 72.6 | 32.6% | 24.6% | 7.42% (active) | -38.4% (active) | 15.6 | 29.9% | -73.4% (active) | -15.2% (active) | -4.51% (active) | 36.6% | -15.4% (active) | 26.9% | 18.3% | -13.3% (active) | 59.2% | 12.6% | 10.4
COC(=O)c1ccc2c(c1)nc(-c1ccc(O)c(OC)c1)n2-c1cc(C(C)(C)C)[nH]n1 | 93.3% | 106 | 103% | 128% | 96.3% | 78.7% | 87.9 | 97.7% | 120% | 118% | 90.6% | 114% | 97.7% | 131% | 104% | 105% | 101% | 95.7% | 115
CN(C)c1nc(N)nc(Cn2c(-c3nonc3N)nc3ccccc32)n1 | 90.4% | 91.3 | 103% | 81% | 95.6% | 77.5% | 86.7 | 99.2% | 83.7% | 109% | 23.1% | 88% | 76.7% | 89.6% | 101% | 86.5% | 93.3% | 72.7% | 59.4
C[n+]1ccc(C#N)c2ccccc21 | 94.7% | 93.3 | 98% | 94.4% | 109% | 68.2% | 106 | 90.2% | 48.8% | 91.8% | 84.8% | 26.7% | 101% | 78.8% | 92% | 99.5% | 110% | 98.6% | 88.4
Cc1cc(NC(=O)c2ccc(N)cc2)ccc1N=Nc1ccc2c(O)c(N=Nc3ccc(Cl)c(S(=O)(=O)O)c3)c(S(=O)(=O)O)cc2c1 | 69.9% | 81.9 | 62.5% | 64.2% | 49.7% | 78.6% | 60.5 | 110% | 117% | 111% | 62.4% | 105% | 109% | 68.6% | 89.9% | 87.3% | 87.5% | 92.5% | 83.6
CN(C(=O)c1ccccc1)N(C)C(=O)c1ccccc1 | 110% | 112 | 96.6% | 94.7% | 109% | 102% | 103 | 100% | 102% | 121% | 107% | 94.4% | 107% | 122% | 116% | 108% | 113% | 99.2% | 111
CN(C)c1nc(-c2ccco2)n2nc(-c3ccco3)cc2n1 | 87.9% | 87.1 | 94% | 90.6% | 95.5% | 94.8% | 92.9 | 97.2% | 116% | 121% | 101% | 131% | 74.2% | 106% | 118% | 94.7% | 106% | 99.7% | 78.1
S=C1SCN(Cc2ccccc2)CN1Cc1ccco1 | 94.1% | 111 | 112% | 85.3% | 105% | 4.84% (active) | 101 | 90.5% | 83.3% | 68.3% | 11.6% | 94% | 91.3% | 101% | 94.2% | 65.8% | 72.4% | 87.1% | 41.7
CCOC(=O)C1=NN(c2ccc(Cl)cc2)C2C3N(c4ccc(Cl)cc4)N=C(C(=O)OCC)N3c3ccccc3N12 (centres undefined) | 87% | 107 | 98.5% | 114% | 106% | 88.7% | 99 | 95.6% | 128% | 118% | 70.7% | 132% | 103% | 106% | 102% | 116% | 119% | 102% | 121
COc1ccc(-c2cnnn2-c2cc(OC)c3c(c2)OCO3)cc1 | 26.6% | 88.4 | 42.8% | 30.2% | 11.2% | -45.2% (active) | 18.3 | 42.3% | -80.4% (active) | 12.8% | 0.651% (active) | 34.4% | 4.19% (active) | 10% | 29.9% | -15.2% (active) | 59.7% | 10.6% | 14.8
O=[P@@]1(c2ccccc2)O[C@H](COCc2ccccc2)[C@@H](OCc2ccccc2)[C@H](OCc2ccccc2)[C@H]1NCc1ccccc1 | 20.5% | 40.6 | 47.9% | 54.3% | 4.06% (active) | 20.5% | 13.3 | 13.9% | -57.2% (active) | 45.7% | 6.58% (active) | -7.61% (active) | 13.6% | 28.7% | 32.2% | 27.2% | 22.5% | 15.2% | 15.9
Nc1nc(N)c([N+](=O)[O-])c(=O)[nH]1 | 97.8% | 102 | 104% | 84.7% | 106% | 103% | 97.8 | 110% | 109% | 113% | 108% | 118% | 115% | 114% | 115% | 106% | 103% | 106% | 104
Nc1ccc2c(c1)/C(=N/O)c1cc([N+](=O)[O-])ccc1-2 | 71.5% | 76.3 | 42% | 91.7% | 27.3% | 55.1% | 49.2 | 63.1% | 104% | 46.4% | 22.9% | 57.9% | 91.7% | 85% | 62.6% | 60.1% | 81% | 49.4% | 61.2
